High-throughput results deposited in PubChem BioAssay by National Center for Advancing Translational Sciences (NCATS).
In the library only some 9.3% were active in any assay of this set; here they are far more common.
ELG1 genotox: genotoxicity induction in ELG1-luciferase HEK293T cells; Potency, µM (highest dose often 46 µM), inactives show at the top dose activity change, positive = activation, hits mostly activators; hit rate 1.3% among 330,000; HEK293T ELG1-luciferase reporter, luminescence, 16 h; note: % of control where 0% means no effect; nearly all actives have a fitted effect of over 60% in size
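Genotoxic stress is detected as increased luminescence from luciferase-tagged ELG1 in HEK293T cells, measured with ONE-Glo after a 16 hr treatment at 37 °C.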
Rab9 promoter act: activators of Rab9 promoter | hit rate 2.8% among 320,000 | Huh7 Rab9 promoter-luciferase reporter, luminescence, 24 h | Potency, µM (highest dose often 9.22 µM), without a hit: at the highest dose activation, negative = inhibition, hits mostly activators; note: % of control where 0% means no effect; nearly all actives have a fitted effect of over 60% in size
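Luciferase signal after 10 min detection reagent at ambient indicates Rab9 promoter upregulation; stably transfected Huh7 cells were treated 24 h with compound in DMSO at 37 °C, 5% CO2.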
ELG1 repair inh: inhibitors of ELG1-dependent DNA repair in HEK293T cells. HEK293T ELG1-luciferase reporter, luminescence, 16 h; DNA damage induced by 5-fluorouridine. Potency, µM (doses to about 46.1 µM), for inactives: top-dose activity change, negative = inhibition, hits mostly inhibitors. hit rate 2.3% among 330,000; note: % is set by controls: 0 for no effect and ±100 for the full control effect; nearly all actives have a fitted effect of over 55% in size
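In this reporter screen, reduction of luminescence relative to DMSO vehicle indicated activity. Compounds and 5-fluorouridine were added together to 2,000 cells per well, incubated for 16 hr at 37 °C, then developed with ONE-Glo.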
NPC1 prom act: activates the NPC1 promoter; Huh7 NPC1 promoter luciferase reporter, 24 h; Potency, µM (doses to about 9.22 µM), for the others: at the top dose activation, actives largely listed as activators; hit rate 2.4% among 320,000; note: % of control where 0% means no effect; nearly all actives have a fitted effect of over 60% in size
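Readout is luciferase luminescence, reflecting NPC1 promoter activation in stably transfected Huh7 cells after 24 h compound exposure at 37 °C in reduced-serum medium with 10% FBS.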
FLuc modulator: firefly luciferase modulation, counter-screen for miR-21 project; P08659; hit rate 6.9% among 360,000; purified FLuc, Km substrates, luminescence inhibition; Potency, µM (top dose mostly 57.5 µM), inactives show at the top dose activity change, negative = inhibition, usual class: inhibitors;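 note: plate controls were vehicle for no effect and reference inhibitor for full effect; nearly all actives have a fitted effect of over 55% in size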
Target sequence (P08659 whole entry, looked up): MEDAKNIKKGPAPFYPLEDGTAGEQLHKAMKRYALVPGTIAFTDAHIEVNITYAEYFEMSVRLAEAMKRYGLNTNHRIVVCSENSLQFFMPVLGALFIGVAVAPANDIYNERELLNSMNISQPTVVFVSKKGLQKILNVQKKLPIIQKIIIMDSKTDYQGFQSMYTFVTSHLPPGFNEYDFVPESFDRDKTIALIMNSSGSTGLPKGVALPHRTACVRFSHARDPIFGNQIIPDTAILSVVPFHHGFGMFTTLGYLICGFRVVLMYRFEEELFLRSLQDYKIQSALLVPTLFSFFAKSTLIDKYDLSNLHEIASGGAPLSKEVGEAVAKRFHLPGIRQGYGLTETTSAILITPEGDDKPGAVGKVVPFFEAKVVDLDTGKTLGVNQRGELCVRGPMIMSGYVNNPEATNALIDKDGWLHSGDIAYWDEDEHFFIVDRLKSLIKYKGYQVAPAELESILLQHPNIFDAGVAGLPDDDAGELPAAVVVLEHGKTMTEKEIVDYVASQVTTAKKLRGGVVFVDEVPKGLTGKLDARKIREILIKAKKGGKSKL
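Purified P. pyralis luciferase, 10 nM final, with Km-level 10 uM D-luciferin and 10 uM ATP in 50 mM Tris acetate pH 7.5, 10 mM Mg acetate, 0.01% Tween-20, 0.05% BSA; 6-point qHTS titration about 60 µM downward; luminescence read.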
SMN2 splice enh: SMN2 splice variant enhancement; Potency, µM (doses to about 46.1 µM), without a hit: at the highest dose activity change, positive = activation, actives largely listed as activators; AID 1458; hit rate 2.8% among 210,000; HEK293 SMN2-luciferase splicing reporter, luminescence, 30-36 h; note: % of control where 0% means no effect; nearly all actives have a fitted effect of over 55% in size
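HEK293 cells carry an SMN2 […]–luciferase reporter in which exon 7 inclusion puts luciferase in frame. Cells were plated 10-12 h before compound addition, then incubated 30-36 h at 37C. ONE-Glo luminescence was read; sodium butyrate at 4.5 mM final served as control.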
The depositor's hits bear a star; u = inconclusive; x = no result shown; [ ] = remark or other dose. Calls come from the whole dose curve; as a rule, active = well fitted curve in the direction sought with a large enough effect; inconclusive = small, poorly fitted or top-dose-only effect, or another doubt; inactive = no such curve, though single readings can be large; an effect the other way counts as inactive or inconclusive. Potency is the fitted concentration of half-maximal effect.

SMILES | ELG1 genotox | Rab9 promoter act | ELG1 repair inh | NPC1 prom act | FLuc modulator | SMN2 splice enh
COc1ccc(/C=C/C(=O)NC(=S)Nc2cc([N+](=O)[O-])ccc2O)cc1OC | 2% | 1% | -1% | -1% | 7.6µM* | 3%
Cc1cc(N2CCOCC2)n2ncc(-c3ccccc3)c2n1 | 0.18µM* | 0.71µM* | u | 0.56µM* | 0.34µM* | 2.2µM*
O=C(Nc1cccc(NC(=O)c2ccccc2)n1)c1ccccc1 | 0% | 0% | -8% | -1% | 9.5µM* | x
COc1ccc(C(=O)Nc2cccc(N(C)S(C)(=O)=O)c2)cc1OC | 16µM* | u | u | u | 17µM* | 13µM*
O=S(=O)(c1ccc2c(c1)OCCO2)N1CCC(O)(c2ccc(Cl)cc2)CC1 | 12% | -8% | u | -1% | 4% | -73%
COC(=O)c1ccc(OC(=O)c2ccco2)cc1 | 2% | -2% | 29% | 10% | u | 1%
O=C(c1cc(-c2ccc(F)cc2)nc2ccccc12)N1CCN(C2CCS(=O)(=O)C2)CC1 (stereo unspecified) | 0% | 19% | 3% | 9% | 9.5µM* | x
COc1cc(OC)cc(C(=O)NCCCNC(=O)c2cccnc2)c1 | 0% | -1% | 4% | 3% | -1% | x
O=C(NCC1(N2CCCCC2)CCCCC1)c1ccc(S(=O)(=O)N2CCCC2)cc1 | 2% | -6% | u | 2% | 1% | x
CCOC(=O)c1ccc(NS(=O)(=O)c2ccc(Cl)nc2)cc1 | 0% | -4% | -15% | -2% | u | -15%
CC(=O)Nc1cccc(OCC(=O)Nc2ccccc2)c1 | 10µM* | 3.2µM* | u | 3.5µM* | u | 22µM*
CCOC(=O)c1c(C)[nH]c(C(=O)CN2C(=O)NC(C)(CC(C)C)C2=O)c1C (stereo unspecified) | -5% | -2% | -2% | -2% | 6% | 0%
COC(=O)c1[nH]c2ccccc2c1NC(=O)/C=C/c1ccc2c(c1)OCO2 | 14% | 5% | u | 10% | u | -1%
Cn1cc(C(=O)c2ccc(F)cc2)cc1-c1nc2ccccc2n1C | -23% | -6%[1.84 µM] | u | -1% | 0% | -77%
COc1ccc(Nc2nc(N3CCCC3)nc3ccccc23)c(OC)c1 | -12% | -1%[1.84 µM] | u | -17% | -1% | -32%
COc1cccc(NC(=O)CCC(=O)NCc2ccco2)c1 | 12% | 3% | 0% | 0% | 1% | 3%
O=C(/C=C/c1ccccc1[N+](=O)[O-])Nc1cccc(S(=O)(=O)NC2=NCCCCC2)c1 | 0% | x | u | x | x | x
CCCCN(C(=O)CNC(=O)c1cccs1)C(C(=O)NC1CCCC1)c1ccncc1 (stereo unspecified) | 5% | -4% | 10% | 0% | 7.6µM* | x
CCCCCCc1cc2cc(-c3nnc(-c4ccccc4OC)o3)c(=O)oc2cc1O | -18% | 2% | 7.3µM* | -1% | u | -96%
CC1CC1C(=O)OCC(=O)NC(=O)c1ccccc1 (stereo unspecified) | 1% | -1% | 15% | 0% | -19% | x
COc1ccc(C(CNC(=O)c2ccc(-c3nc4ccccc4s3)o2)N2CCCC2)cc1 (stereo unspecified) | -3% | 1% | u | -1% | 19µM* | x
COC(=O)c1c(-c2ccccc2OC)sc2ccccc12 | -1% | -4% | -18% | 0% | -10% | x
O=C(CCNC(=O)N1CCn2c1nc1ccccc12)NCc1ccc(Cl)cc1 | -5% | -2% | u | -3% | -2% | x
COc1cc(/C=C2/C(=O)N(c3ccc(Br)cc3)N=C2C)cc([N+](=O)[O-])c1O | 1% | 5% | 5% | 2% | u | x
Nc1ccccc1-c1nc2ccccc2c(=O)o1 | 1% | 17% | u | 8% | 11µM* | x
SMILES | ELG1 genotox | Rab9 promoter act | ELG1 repair inh | NPC1 prom act | FLuc modulator | SMN2 splice enh
COc1ccccc1NS(=O)(=O)c1ccc(C)c(C(=O)N2CCCC2)c1 | 0% | 4% | 3% | -4% | 2% | x
COc1ccc(-c2nnc(-c3ccccc3O)o2)cc1 | u | u | u | u | 2.4µM* | x
O=c1oc2ccccc2cc1-c1nc(-c2cccc(Cl)c2)cs1 | x | x | x | x | 3% | x
Cc1ccn2c(c1)nc(=S)n2C(=O)c1ccco1 | u | 1.6µM* | u | 4µM* | 1.5µM* | 18µM*
O=C(O)c1cc(S(=O)(=O)O)cc(Nc2c3ccccc3nc3ccccc23)c1O | -4% | -5% | u | 4% | 8.5µM* | x
CC(CCC(C)OC(=O)c1ccccc1C(=O)O)OC(=O)c1ccccc1C(=O)O (stereo unspecified) | 1% | 1% | 5% | -1% | -1% | x
Cc1nn(C(C)(C)C)c(N)c1-c1ccccc1 | 2% | 0% | 0% | 0% | -14% | -43%
COc1cc(/C=N/NC(=O)c2ccc(-c3ccccc3)cc2)cc(OC)c1OC | -7% | 13% | 16µM* | 9% | 11µM* | 19%
CC(C)(C)c1ccc(/C=C/C(=O)c2ccc(NC3=NCCCS3)cc2)cc1 | -11% | -3% | -13% | 1% | 15µM* | -107%
Cc1nnc(N/N=C\c2ccc(-c3ccccc3[N+](=O)[O-])o2)n1N | 5% | 6% | u | 13% | u | 14%
COc1ccccc1C(O)(C(=O)N(NC(C)=O)c1ccccc1)c1ccccc1OC | 0% | -4% | -7% | 0% | 0% | x
Cc1ccccc1Nc1nc(N)nc(CSc2ccc(F)cc2)n1 | 8.2µM* | 3.2µM* | u | 2.5µM* | 11µM* | x
c1ccc2c(c1)ncn2-c1ccc(-c2ccnc(-c3ccncc3)n2)cc1 | 1% | -1% | -29% | -4% | -2% | -28%
CCOC(=O)CSc1ncnc2c1c(-c1ccccc1)cn2-c1ccc(OC)cc1 | -7% | -1% | 2% | -4% | -8% | -26%
CCOc1ccc(CNC(=O)c2ccc(NC(=O)C3=CSCCO3)cc2)cc1 | 4%[9.26 µM] | 6% | u | 1% | -6% | x
COc1cc(OC)c(NC(=O)CCc2c(C)nc3ncnn3c2C)cc1Cl | x | x | x | x | 0% | 4%
CCc1ccccc1NC(=O)c1ccc(-c2csc(C)n2)cc1 | u | u | u | 3.5µM* | u | x
c1ccc(-n2cnnc2SCc2nc3ccccc3s2)cc1 | u | 29% | u | 3% | 17µM* | -17%
COc1ccc(-n2ncc3c2ncn2nc(-c4ccc(OC)c(OC)c4)nc32)cc1 | x | x | x | x | 0% | 7%
COCCNC(=O)c1cccc(OC2CCN(Cc3ccccc3C)CC2)c1 | -6% | -3% | -8% | -5% | 8% | x
